# What was measured:
# Assay in all cases: DAPPL (digital affinity profiling via proximity ligation, sequencing); 10 mM Tris-HCl pH 7.5, 50 mM NaCl, 1 mM DTT, 4% glycerol, room temperature, 30 min; GST-TFs on glutathione beads, 16-mer random dsDNA library, 0.1% formaldehyde crosslink after washing; high values mean tight binding
# FLI1 = target: T1, FLI1 (Homo sapiens, UniProt Q01543 1-452); conditions: protein: recombinant; tags: N-terminal GST; dsDNA, one strand shown
# T1 sequence: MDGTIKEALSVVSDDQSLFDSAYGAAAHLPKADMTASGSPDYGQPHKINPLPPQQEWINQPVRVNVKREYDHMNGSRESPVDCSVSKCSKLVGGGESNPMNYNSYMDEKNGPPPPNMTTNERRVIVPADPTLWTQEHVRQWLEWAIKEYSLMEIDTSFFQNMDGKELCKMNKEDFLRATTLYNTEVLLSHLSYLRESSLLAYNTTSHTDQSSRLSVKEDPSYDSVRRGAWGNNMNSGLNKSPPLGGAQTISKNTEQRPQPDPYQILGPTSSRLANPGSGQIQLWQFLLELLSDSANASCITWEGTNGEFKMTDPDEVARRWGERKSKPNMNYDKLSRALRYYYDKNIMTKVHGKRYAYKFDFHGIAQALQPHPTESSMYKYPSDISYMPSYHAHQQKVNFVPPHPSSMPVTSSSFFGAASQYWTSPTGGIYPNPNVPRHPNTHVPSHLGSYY
# Summary of the method: (§1)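 GST fusions of human transcription factors were expressed in yeast and captured with glutathione beads. Once given DNA barcodes and pooled alongside a tag-only sample, they were incubated for 30 min at room temperature with 200 nmole of a random double-stranded 16-mer DNA library in Tris/NaCl/DTT/glycerol buffer, then washed, crosslinked (0.1% formaldehyde), proximity-ligated, PCR-amplified and sequenced on an Illumina NextSeq500. The binding signal of each hexamer is its read frequency for a factor divided by its frequency for the tag-only sample.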
# ELK1 = target: T2, ELK1 (Homo sapiens, UniProt P19419 1-428); conditions: protein: recombinant; tags: N-terminal GST; dsDNA, one strand shown
# T2 sequence: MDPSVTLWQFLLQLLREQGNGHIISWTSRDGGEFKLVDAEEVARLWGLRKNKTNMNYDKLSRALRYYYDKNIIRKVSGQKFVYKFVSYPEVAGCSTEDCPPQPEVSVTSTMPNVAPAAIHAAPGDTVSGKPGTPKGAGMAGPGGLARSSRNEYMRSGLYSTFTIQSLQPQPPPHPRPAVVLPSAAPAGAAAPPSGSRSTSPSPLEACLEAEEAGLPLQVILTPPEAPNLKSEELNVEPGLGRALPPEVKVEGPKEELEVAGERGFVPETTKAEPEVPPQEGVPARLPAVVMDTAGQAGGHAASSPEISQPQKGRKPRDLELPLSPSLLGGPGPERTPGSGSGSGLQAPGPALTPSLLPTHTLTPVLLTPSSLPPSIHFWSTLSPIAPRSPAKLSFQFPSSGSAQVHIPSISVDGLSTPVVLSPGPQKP
# Summary of the method: as §1
# GABPA = target: T3, GABPA (Homo sapiens, UniProt Q06546 1-454); conditions: protein: recombinant; tags: N-terminal GST; dsDNA, one strand shown
# T3 sequence: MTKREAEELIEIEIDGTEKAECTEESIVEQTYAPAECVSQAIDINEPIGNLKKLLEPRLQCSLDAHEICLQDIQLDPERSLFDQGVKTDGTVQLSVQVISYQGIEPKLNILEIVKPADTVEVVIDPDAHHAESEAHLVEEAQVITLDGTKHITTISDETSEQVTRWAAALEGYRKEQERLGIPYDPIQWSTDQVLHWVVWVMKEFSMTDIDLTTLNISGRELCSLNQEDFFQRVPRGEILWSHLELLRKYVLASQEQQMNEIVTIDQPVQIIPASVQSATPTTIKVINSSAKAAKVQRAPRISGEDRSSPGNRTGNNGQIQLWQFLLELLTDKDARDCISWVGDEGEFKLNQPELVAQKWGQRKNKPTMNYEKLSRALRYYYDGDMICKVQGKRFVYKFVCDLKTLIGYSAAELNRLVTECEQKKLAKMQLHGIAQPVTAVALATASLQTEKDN
# Summary of the method: as §1
# ERG = target: T4, ERG (Homo sapiens, UniProt P11308 1-479); conditions: protein: recombinant; tags: N-terminal GST; dsDNA, one strand shown
# T4 sequence: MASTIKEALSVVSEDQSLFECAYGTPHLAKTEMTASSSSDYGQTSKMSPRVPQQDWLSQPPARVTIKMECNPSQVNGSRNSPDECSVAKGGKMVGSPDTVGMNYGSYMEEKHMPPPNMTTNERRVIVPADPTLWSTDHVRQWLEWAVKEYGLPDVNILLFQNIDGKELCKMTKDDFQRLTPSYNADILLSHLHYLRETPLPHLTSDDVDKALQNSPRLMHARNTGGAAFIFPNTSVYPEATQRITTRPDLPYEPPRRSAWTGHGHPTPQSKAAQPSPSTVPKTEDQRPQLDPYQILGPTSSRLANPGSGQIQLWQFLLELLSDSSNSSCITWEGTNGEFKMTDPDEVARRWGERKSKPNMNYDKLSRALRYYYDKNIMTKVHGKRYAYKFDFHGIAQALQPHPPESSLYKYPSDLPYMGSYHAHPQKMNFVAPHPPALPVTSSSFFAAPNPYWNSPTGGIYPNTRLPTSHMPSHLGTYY
# Summary of the method: as §1
# ELF1 = ELF1 (Homo sapiens, UniProt P32519 1-619); conditions: protein: recombinant; tags: N-terminal GST; dsDNA, one strand shown
# Chain of ELF1 (P32519 whole entry): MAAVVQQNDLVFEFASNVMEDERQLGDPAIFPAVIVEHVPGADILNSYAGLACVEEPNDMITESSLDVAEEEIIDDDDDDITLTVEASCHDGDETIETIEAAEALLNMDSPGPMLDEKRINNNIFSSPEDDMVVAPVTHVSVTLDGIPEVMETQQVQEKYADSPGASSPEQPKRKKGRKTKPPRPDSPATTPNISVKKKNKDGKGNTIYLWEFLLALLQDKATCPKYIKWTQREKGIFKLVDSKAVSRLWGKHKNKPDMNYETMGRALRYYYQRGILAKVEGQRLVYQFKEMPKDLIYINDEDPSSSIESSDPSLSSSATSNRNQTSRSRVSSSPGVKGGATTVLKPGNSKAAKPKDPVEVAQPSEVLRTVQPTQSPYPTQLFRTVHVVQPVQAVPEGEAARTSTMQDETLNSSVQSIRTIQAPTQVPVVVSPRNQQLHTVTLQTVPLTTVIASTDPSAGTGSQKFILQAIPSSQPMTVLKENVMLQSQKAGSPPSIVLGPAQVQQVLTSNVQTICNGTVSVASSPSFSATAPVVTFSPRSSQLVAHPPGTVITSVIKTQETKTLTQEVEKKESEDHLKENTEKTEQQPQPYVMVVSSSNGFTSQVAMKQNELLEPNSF
# Summary of the method: as §1
# EHF = target: T5, EHF (Homo sapiens, UniProt Q9NZC4 1-300); conditions: protein: recombinant; tags: N-terminal GST; dsDNA, one strand shown
# T5 sequence: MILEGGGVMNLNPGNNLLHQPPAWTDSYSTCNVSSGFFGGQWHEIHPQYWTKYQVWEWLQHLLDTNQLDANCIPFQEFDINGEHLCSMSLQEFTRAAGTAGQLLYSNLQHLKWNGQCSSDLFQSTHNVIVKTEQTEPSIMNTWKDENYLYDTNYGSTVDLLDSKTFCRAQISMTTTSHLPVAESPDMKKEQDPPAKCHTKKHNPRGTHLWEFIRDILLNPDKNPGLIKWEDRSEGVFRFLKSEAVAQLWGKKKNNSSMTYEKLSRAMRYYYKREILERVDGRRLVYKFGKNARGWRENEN
# Summary of the method: as §1
# SPI1 = SPI1 (Homo sapiens, UniProt P17947 1-270); conditions: protein: recombinant; tags: N-terminal GST; dsDNA, one strand shown
# Summary of the method: as §1
# SPIB = SPIB (Homo sapiens, UniProt Q01892 1-262); conditions: protein: recombinant; tags: N-terminal GST; dsDNA, one strand shown
# Chain of SPIB (Q01892 whole entry): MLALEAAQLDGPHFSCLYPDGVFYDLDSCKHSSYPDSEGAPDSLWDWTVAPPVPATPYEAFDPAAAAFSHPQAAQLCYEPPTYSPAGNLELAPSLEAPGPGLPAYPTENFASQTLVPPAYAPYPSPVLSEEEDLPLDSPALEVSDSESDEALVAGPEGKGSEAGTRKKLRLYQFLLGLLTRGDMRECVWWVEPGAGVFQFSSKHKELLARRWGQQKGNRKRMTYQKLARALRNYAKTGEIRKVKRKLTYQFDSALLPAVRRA
# Summary of the method: as §1
# ELK3 = target: T6, ELK3 (Homo sapiens, UniProt P41970 1-407); conditions: protein: recombinant; tags: N-terminal GST; dsDNA, one strand shown
# T6 sequence: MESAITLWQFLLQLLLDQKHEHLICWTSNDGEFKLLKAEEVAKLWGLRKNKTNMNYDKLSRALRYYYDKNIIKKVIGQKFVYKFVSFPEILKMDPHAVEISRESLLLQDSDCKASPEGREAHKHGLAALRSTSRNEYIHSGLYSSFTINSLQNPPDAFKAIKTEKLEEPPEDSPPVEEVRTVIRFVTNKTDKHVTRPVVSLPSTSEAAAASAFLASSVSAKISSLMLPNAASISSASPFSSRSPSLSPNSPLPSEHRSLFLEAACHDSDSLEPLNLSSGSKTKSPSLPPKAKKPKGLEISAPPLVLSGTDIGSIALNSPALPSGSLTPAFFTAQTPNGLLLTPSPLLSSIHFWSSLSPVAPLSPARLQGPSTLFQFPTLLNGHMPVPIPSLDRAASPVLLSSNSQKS
# Summary of the method: as §1
# FEV = target: T7, FEV (Homo sapiens, UniProt Q99581 1-238); conditions: protein: recombinant; tags: N-terminal GST; dsDNA, one strand shown
# T7 sequence: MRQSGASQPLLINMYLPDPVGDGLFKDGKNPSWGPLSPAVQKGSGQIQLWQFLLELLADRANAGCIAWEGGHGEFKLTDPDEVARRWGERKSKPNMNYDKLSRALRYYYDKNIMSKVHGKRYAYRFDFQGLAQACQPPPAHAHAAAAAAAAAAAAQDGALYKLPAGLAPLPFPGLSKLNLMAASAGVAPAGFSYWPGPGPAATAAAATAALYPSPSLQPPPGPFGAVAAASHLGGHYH
# Summary of the method: as §1
# ETV5 = ETV5 (Homo sapiens, UniProt P41161 1-510); conditions: protein: recombinant; tags: N-terminal GST; dsDNA, one strand shown
# Chain of ETV5 (P41161 whole entry): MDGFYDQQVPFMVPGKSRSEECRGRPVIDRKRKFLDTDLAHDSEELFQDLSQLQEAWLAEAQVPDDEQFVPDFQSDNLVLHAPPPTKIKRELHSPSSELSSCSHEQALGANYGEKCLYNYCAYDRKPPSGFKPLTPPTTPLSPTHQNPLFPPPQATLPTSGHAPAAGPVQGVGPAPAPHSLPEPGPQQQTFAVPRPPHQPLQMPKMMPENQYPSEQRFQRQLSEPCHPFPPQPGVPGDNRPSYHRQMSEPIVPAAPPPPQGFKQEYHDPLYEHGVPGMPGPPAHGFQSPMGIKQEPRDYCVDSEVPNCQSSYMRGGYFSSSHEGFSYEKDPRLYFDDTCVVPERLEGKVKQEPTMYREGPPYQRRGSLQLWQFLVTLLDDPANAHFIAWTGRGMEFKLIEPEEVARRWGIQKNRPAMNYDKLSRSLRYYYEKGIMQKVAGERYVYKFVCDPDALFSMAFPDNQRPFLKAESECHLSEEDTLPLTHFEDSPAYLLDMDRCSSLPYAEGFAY
# Summary of the method: as §1
# HSF1 = HSF1 (Homo sapiens, UniProt Q00613 1-529); conditions: protein: recombinant; tags: N-terminal GST; chain copies: 3; dsDNA, one strand shown
# Chain of HSF1 (Q00613 whole entry): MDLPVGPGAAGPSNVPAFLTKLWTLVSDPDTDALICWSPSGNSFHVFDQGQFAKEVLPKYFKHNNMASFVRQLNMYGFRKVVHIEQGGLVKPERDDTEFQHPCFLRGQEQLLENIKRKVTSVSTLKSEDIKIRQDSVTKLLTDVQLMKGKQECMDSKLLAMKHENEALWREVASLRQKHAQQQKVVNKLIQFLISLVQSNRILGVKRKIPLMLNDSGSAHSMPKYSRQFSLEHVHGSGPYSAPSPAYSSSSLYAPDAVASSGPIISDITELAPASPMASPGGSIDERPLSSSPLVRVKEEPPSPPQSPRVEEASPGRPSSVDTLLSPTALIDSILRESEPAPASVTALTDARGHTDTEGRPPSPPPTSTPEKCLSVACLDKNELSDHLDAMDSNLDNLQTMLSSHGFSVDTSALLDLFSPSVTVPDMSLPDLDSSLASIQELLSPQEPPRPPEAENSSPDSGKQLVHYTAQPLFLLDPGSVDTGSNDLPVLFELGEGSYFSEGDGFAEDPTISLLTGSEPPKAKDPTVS
# Summary of the method: as §1
# SPIC = target: T8, SPIC (Homo sapiens, UniProt Q8N5J4 1-248); conditions: protein: recombinant; tags: N-terminal GST; dsDNA, one strand shown
# T8 sequence: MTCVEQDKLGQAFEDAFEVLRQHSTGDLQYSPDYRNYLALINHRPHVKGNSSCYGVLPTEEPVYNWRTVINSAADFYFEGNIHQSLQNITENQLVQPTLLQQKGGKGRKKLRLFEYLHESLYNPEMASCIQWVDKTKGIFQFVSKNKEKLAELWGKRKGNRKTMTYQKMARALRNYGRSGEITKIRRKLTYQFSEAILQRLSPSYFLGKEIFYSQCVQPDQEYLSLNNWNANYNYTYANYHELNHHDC
# Summary of the method: as §1
# ELF4 = ELF4 (Homo sapiens, UniProt Q99607 1-663); conditions: protein: recombinant; tags: N-terminal GST; dsDNA, one strand shown
# Chain of ELF4 (Q99607 whole entry): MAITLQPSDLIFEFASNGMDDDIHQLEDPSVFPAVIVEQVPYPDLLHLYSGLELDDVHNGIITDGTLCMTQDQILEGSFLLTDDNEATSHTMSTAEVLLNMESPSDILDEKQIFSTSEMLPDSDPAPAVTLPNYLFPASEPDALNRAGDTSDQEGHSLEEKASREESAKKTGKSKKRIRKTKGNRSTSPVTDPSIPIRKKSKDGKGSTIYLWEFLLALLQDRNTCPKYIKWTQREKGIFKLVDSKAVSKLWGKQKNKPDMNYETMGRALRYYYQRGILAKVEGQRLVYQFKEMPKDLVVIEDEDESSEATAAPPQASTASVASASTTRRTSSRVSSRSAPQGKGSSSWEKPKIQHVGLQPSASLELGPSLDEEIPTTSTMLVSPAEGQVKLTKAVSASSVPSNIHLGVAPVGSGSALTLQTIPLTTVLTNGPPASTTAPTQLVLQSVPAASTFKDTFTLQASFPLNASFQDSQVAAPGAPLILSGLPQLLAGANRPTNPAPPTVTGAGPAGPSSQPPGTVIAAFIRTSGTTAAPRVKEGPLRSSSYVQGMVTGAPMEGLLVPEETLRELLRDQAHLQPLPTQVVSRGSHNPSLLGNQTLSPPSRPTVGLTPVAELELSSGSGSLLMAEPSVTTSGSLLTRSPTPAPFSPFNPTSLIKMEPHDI
# Summary of the method: as §1
# ELK4 = target: T9, ELK4 (Homo sapiens, UniProt P28324-2 1-405); conditions: protein: recombinant; tags: N-terminal GST; dsDNA, one strand shown
# T9 sequence: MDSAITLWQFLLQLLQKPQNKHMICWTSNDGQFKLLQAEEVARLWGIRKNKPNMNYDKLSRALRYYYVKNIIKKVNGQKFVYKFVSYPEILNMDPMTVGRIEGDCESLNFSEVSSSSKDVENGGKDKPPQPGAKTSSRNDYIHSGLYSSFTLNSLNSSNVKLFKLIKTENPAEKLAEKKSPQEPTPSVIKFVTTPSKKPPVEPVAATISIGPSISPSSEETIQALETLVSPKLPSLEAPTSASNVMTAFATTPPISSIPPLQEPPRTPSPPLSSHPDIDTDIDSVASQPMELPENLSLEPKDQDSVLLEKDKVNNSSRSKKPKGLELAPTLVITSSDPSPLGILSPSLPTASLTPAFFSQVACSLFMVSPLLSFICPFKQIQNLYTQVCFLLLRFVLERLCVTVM
# Summary of the method: as §1
# ETV2 = target: T10, ETV2 (Homo sapiens, UniProt O00321 1-342); conditions: protein: recombinant; tags: N-terminal GST; dsDNA, one strand shown
# T10 sequence: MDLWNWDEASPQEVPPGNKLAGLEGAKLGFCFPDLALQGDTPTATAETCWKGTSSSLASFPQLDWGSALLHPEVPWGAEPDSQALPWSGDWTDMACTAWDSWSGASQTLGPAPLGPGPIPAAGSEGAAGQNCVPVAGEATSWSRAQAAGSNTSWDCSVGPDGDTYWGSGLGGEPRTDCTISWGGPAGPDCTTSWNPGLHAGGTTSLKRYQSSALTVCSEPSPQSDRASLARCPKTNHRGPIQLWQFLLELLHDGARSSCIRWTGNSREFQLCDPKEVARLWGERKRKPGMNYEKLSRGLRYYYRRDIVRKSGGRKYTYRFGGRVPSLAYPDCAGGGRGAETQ
# Summary of the method: as §1
# ELF3 = target: T11, ELF3 (Homo sapiens, UniProt P78545 1-371); conditions: protein: recombinant; tags: N-terminal GST; dsDNA, one strand shown
# T11 sequence: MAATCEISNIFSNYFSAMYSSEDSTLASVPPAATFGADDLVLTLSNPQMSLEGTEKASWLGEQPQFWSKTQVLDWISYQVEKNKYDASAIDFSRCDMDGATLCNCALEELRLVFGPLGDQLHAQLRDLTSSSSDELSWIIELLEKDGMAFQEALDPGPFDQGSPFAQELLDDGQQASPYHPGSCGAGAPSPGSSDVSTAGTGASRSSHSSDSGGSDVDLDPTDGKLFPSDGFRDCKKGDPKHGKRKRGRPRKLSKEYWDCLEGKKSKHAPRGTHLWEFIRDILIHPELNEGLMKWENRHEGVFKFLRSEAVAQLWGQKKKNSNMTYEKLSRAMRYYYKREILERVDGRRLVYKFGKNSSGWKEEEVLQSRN
# Summary of the method: as §1
# CRX = CRX (Homo sapiens, UniProt O43186 1-299); conditions: protein: recombinant; tags: N-terminal GST; dsDNA, one strand shown
# Chain of CRX (O43186 whole entry): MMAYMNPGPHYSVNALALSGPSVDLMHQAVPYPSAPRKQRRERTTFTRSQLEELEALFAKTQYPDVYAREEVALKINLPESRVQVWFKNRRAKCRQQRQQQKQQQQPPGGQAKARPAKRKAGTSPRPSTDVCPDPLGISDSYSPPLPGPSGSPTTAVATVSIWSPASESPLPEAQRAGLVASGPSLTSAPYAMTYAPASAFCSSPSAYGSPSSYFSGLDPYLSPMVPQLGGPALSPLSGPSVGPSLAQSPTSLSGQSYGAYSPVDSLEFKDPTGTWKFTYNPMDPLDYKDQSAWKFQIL
# Summary of the method: as §1
# ETV1 = ETV1 (Homo sapiens, UniProt P50549 1-477); conditions: protein: recombinant; tags: N-terminal GST; dsDNA, one strand shown
# Chain of ETV1 (P50549 whole entry): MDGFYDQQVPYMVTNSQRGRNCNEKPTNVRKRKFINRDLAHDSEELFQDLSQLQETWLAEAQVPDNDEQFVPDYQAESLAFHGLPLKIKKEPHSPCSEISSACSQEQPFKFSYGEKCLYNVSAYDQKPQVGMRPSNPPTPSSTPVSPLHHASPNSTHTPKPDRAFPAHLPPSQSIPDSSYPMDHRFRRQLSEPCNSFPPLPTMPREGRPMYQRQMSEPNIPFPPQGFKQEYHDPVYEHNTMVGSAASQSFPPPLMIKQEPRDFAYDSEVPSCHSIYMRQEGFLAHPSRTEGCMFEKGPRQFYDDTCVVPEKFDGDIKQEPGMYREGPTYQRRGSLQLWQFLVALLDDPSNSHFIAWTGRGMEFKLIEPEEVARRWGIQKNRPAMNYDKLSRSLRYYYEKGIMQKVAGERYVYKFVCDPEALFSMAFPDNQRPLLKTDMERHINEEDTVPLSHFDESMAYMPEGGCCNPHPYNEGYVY
# Summary of the method: as §1
sequence,measurement,setting,value
CACATT,binding signal,FLI1,"1.3 fold enrichment (6-mer frequency, TF over GST control)"
same,binding signal,ELK1,"1.16 fold enrichment (6-mer frequency, TF over GST control)"
same,binding signal,GABPA,"1.2 fold enrichment (6-mer frequency, TF over GST control)"
same,binding signal,ERG,"1.15 fold enrichment (6-mer frequency, TF over GST control)"
same,binding signal,ELF1,"1.21 fold enrichment (6-mer frequency, TF over GST control)"
same,binding signal,EHF,"1.23 fold enrichment (6-mer frequency, TF over GST control)"
same,binding signal,SPI1,"1.14 fold enrichment (6-mer frequency, TF over GST control)"
same,binding signal,SPIB,"1.12 fold enrichment (6-mer frequency, TF over GST control)"
same,binding signal,ELK3,"1.13 fold enrichment (6-mer frequency, TF over GST control)"
same,binding signal,FEV,"1.18 fold enrichment (6-mer frequency, TF over GST control)"
same,binding signal,ETV5,"1.19 fold enrichment (6-mer frequency, TF over GST control)"
same,binding signal,HSF1,"1.14 fold enrichment (6-mer frequency, TF over GST control)"
same,binding signal,SPIC,"1.26 fold enrichment (6-mer frequency, TF over GST control)"
same,binding signal,ELF4,"1.16 fold enrichment (6-mer frequency, TF over GST control)"
same,binding signal,ELK4,"1.13 fold enrichment (6-mer frequency, TF over GST control)"
same,binding signal,ETV2,"1.28 fold enrichment (6-mer frequency, TF over GST control)"
same,binding signal,ELF3,"1.43 fold enrichment (6-mer frequency, TF over GST control)"
same,binding signal,CRX,"1.06 fold enrichment (6-mer frequency, TF over GST control)"
same,binding signal,ETV1,"1.28 fold enrichment (6-mer frequency, TF over GST control)"

# Reference: publication PMC7862700, “An all-to-all approach to the identification of sequence-specific readers for epigenetic DNA modifications on cytosine”
